Source: PubChem
ATXN viability: viability counter-screen for ATXN expression inhibitors; S2 cells (HEK-293 line with an ATXN2-luciferase reporter) viability, CellTiter-Fluor protease fluorescence, 24 h; Potency, µM (highest dose often 56.7 µM), most hits filed as cytotoxic; hit rate 0.49% among 400,000; note: nearly all actives have a fitted effect of over 40% in size
HepG2 tox: HepG2 cytotoxicity, counter-screen for TGF-b inhibitors; hit rate 0.76% among 410,000; HepG2 CAGA-GFP viability, ATP luminescence, 18 h; AID 588856; Potency, µM (top dose mostly 46.1 µM), inactives show at the highest dose activity change, negative = cytotoxicity, hits mostly cytotoxic
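CellTiter-Glo luminescence gave cytotoxicity after 18 hours at 37 degrees C. The cells were HepG2 CAGA-GFP in 1% FBS DMEM, stimulated with 500 pg/mL TGF-beta after compound addition. %Activity was normalised to no-cell wells (complete cell-killing) and DMSO (no toxicity), and curves were fitted and classified.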
A549 tox: A549 cytotoxicity, counter-screen for Nrf2 inhibitors; Potency, µM (titrated, usually from 46 µM), without a hit: at the top dose activity change, negative = cytotoxicity, actives largely listed as inhibitors; A549 ARE-Fluc cells, CellTiter-Fluor viability, 18-24 h; hit rate 0.16% among 390,000; note: % is set by controls: 0 for no effect and ±100 for the full control effect
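A549 ARE-Fluc cells in 5% FBS OPTI-MEM, 5000 cells/well, rested 2 h then exposed to compounds in concentration-response for 18-24 h at 37 °C. Viability by CellTiter-Fluor fluorescence (Ex 405/Em 525) after 30 min; luciferase luminescence (BugLite, 15 min, RT) read afterwards.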
Nrf2 inh: inhibitors of Nrf2 signaling; A549 ARE-Fluc reporter, luciferase luminescence, 18-24 h; Potency, µM (series often up to 46 µM), inactives show at the highest dose activity change, negative = inhibition, hits mostly inhibitors; hit rate 2.1% among 360,000; AID 504444; note: % is set by controls: 0 for no effect and ±100 for the full control effect; nearly all actives have a fitted effect of over 60% in size
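In this cell-based qHTS, ARE-driven firefly luciferase in A549 cells reports Nrf2 activity; the luminescent signal after BugLite lysis is the measured value, with a prior CellTiter-Fluor read for cell health.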
ATXN2 expr inh: reduces ATXN2 reporter expression in HEK-293 cells | HEK-293 ATXN2-luciferase reporter, luminescence, 24 h | Potency, µM (titrated, usually from 57 µM), without a hit: top-dose activity change, negative = inhibition, actives largely listed as inhibitors | hit rate 0.72% among 360,000; note: % is set by controls: 0 for no effect and ±100 for the full control effect; nearly all actives have a fitted effect of over 55% in size
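qHTS (up to 57 uM final) was run with 24 h compound exposure of reporter cells at 37 °C. Each well was multiplexed: SteadyGlo luminescence measured ATXN2-luciferase expression after a fluorogenic Gly-Phe-AFC viability readout (25 uM final).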
TGFb SMAD3 inh: inhibitors of TGF-b signaling; AID 588855; HepG2 CAGA-GFP TGF-b/SMAD3 reporter, GFP fluorescence, 18 h; TGF-beta stimulated, 500 pg/mL final; Potency, µM (series often up to 46.1 µM), inactives show top-dose activity, negative = inhibition, hits mostly inhibitors; hit rate 1.2% among 410,000; note: % is set by controls: 0 for no effect and ±100 for the full control effect; nearly all actives have a fitted effect of over 65% in size
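Cell-based qHTS in HEPG2 carrying a CAGA-GFP Smad reporter; compounds added before 500 pg/mL final TGF-beta, 18 h incubation at 37 degrees C, GFP fluorescence quantified per cell by imaging cytometry.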
* marks the source's active call; other numbers are inactive results; i = inactive; u = inconclusive; x = not tested or not shown; [ ] = dose if it differs, or a comment. This is a sample that favours compounds with a hit; in the whole collection about 3.8% have one here. Calls come from the whole dose curve; as a rule, active = well fitted curve in the direction sought with a large enough effect; inconclusive = small, poorly fitted or top-dose-only effect, or another doubt; inactive = no such curve, though single readings can be large; an effect the other way counts as inactive or inconclusive. Potency is the fitted concentration of half-maximal effect.

SMILES	ATXN viability	HepG2 tox	A549 tox	Nrf2 inh	ATXN2 expr inh	TGFb SMAD3 inh
CC(=O)N1CCc2c(sc3c2c(=O)n(Cc2ccccc2)c(=O)n3Cc2ccccc2F)C1	i	-42.0%	-18.0%	16.4µM*	-1.3%	-16.8%
Cc1cc(S(=O)(=O)N(Cc2ccc(F)cc2)CC2CCCO2)ccc1-n1cnnn1 (centres undefined)	i	3.8%	-6.5%	-19.2%	-5.5%	-2.6%
O=C(NC1CCCc2ccccc21)c1c(F)cccc1Cl (centres undefined)	i	-12.8%	6.5%	-6.8%	0.2%	-21.9%
CCSc1nsc(NC(=O)Nc2cccc(OC)c2)n1	i	-30.3%	-1.8%	-10.0%	-27.4%	22.4µM*
COc1ccc(OC)c(NC(=O)c2c(NCc3cccs3)sc3c2CCCC3)c1	x	-29.9%	u	u	x	15.8µM*
COc1cc2nc(N(CCCN(C)C)C(=O)c3ccc(C(=O)c4ccccc4)cc3)sc2cc1OC	x	15.8µM*	-9.7%	4.1%	u	u
CC(C)Cn1c(=O)c2c(nc3n2CCCN3Cc2ccccc2)n(C)c1=O	i	-31.9%	6.6%	11.6µM*	-11.4%	u
CC(=O)c1c(C)[nH]c(C(=O)OCC(=O)c2ccc3c(c2)NC(=O)CO3)c1C	x	2.4%	-12.0%	u	x	0.7%
Cc1cccc(-n2ncc(C(=O)Nc3ccc4c(c3)OCO4)c2C2CCN(C(=O)OC(C)(C)C)CC2)c1	x	-8.1%	0.1%	5.7%	x	u
Cn1c(=O)c(C#N)c(-c2ccc(F)cc2)c2cc(C(=O)c3cc(Cl)cc(Cl)c3O)cnc21	i	-44.9%	u	u	u	17.8µM*
COc1cc(C(=O)Oc2c(CN3CCOCC3)cc(Cl)c3cccnc23)cc(OC)c1OC	1.58µM*	-87.5%	-3.6%	8.7%	1.58µM*	3.98µM*
CCCCCn1c(=N)n(CC(O)COc2cccc(C)c2)c2ccccc21 (centres undefined)	20µM*	-107.3%	-16.1%	-12.2%	31.6µM*	u
CC(=O)N1CCc2cc(S(=O)(=O)CCC(=O)N3CCc4ccccc4C3)ccc21	i	-12.7%	27.7%	u	-12.7%	u
C[C@@H]1CCCCO[C@@H](CN(C)S(C)(=O)=O)[C@@H](C)CN([C@H](C)CO)C(=O)c2cc(N(C)C)ccc2O1	i	7.4%	x	x	11.2%	-4.2%
COc1ccc(OC)c2cc3ccccc3cc12	x	-7.4%	-14.7%	-0.4%	17.8µM*	-6.5%
Cc1cccc(N2CCN(C(=O)CS(=O)(=O)Cc3nc(-c4ccccc4F)oc3C)CC2C)c1 (centres undefined)	i	-18.5%	-8.7%	16.4µM*	3.1%	-28.8%
COc1ccc(NC(=O)c2ccc(CN3CCc4ccccc4C3)cc2)cc1OC	i	-23.3%	0.0%	20.6µM*	0.0%	u
Cc1ccc(NS(=O)(=O)c2ccc(C(=O)NCCN3CCOCC3)cc2)cc1	i	-34.5%	-2.1%	9.2µM*	-10.4%	-6.2%
CN(Cc1ccccc1)/[N+]([O-])=N/Oc1ccc([N+](=O)[O-])cc1[N+](=O)[O-]	x	-95.0%	x	x	x	u
O=C(OCC#CCSc1nnc(-c2cccc3ccccc23)o1)c1ccc(OC(F)(F)F)cc1	x	x	4.5%	-11.5%	x	x
COc1cc(NC(=O)c2csc(N)n2)cc(C(=O)Nc2cccc(C(F)(F)F)c2)c1	17.8µM*	-45.6%	-21.1%	-1.3%	u	u
Cc1ccccc1CN1C(=O)c2ccccc2Sc2ccc(C(=O)NCCN3CCOCC3)cc21	i	-13.8%	1.6%	u	-25.6%	-20.8%
COc1ccccc1CNC(=O)C(=O)NCC(c1cccnc1)N1CCN(c2ccc(F)cc2)CC1 (centres undefined)	i	-38.0%	u	20.6µM*	-13.5%	u
COc1ccc(-c2csc(NCCc3nc4cc(Cl)c(N5CCCCC5)cc4n3CCOCCO)n2)cc1	u	-12.3%	-4.5%	-10.1%	u	u
CCN(CC)CCNC(=O)c1ccc(NC(=O)c2ccc(-n3cncn3)c([N+](=O)[O-])c2)cc1	i	-9.8%	x	x	x	u
